The text below walks through data of PubChem BioAssay (EPA / NIEHS).

The target of experiment [1] is guinea pig Sigma Receptor, Non-selective Binding, SIGMAR1 (gene 100135589) (UniProt Q60492). Nature of the experiment: NVS_OR_gSIGMA_NonSelective: NovaScreen (NVS) Nuclear Receptor Binding Assay for guinea pig Sigma Receptor, Non-selective Binding (AID 2283367). The essentials: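 Membranes from guinea pig brain incubated with radioligand and test chemical for 1 h, then filtered and scintillation-counted. Duplicate primary testing at 25 uM, with concentration-series follow-up for actives.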
guinea pig Sigma Receptor, Non-selective Binding, SIGMAR1 (gene 100135589), sequence (Q60492 whole entry, looked up): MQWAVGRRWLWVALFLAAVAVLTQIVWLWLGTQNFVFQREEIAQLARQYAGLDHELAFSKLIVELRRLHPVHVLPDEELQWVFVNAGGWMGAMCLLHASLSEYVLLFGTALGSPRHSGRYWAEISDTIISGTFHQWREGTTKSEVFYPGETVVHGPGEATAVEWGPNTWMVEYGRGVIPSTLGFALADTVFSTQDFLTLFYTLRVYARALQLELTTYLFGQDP

Experiment [2] deals with guinea pig Dopamine Transporter (DAT), gene 100714898. Nature of the experiment: NVS_TR_gDAT: NovaScreen (NVS) Transporter Assay for guinea pig Dopamine Transporter (DAT) (AID 2283369).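 Further: active compounds lower bound radioligand signal relative to DMSO.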 The essentials: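 Cell-free striatal membrane prep (guinea pig), 2 h exposure, filtration + scintillation readout of radioligand binding. Single-point 25 uM duplicate; actives rerun singleton, top conc 50 uM.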

In experiment [3] the target is Estrogen receptor beta (Homo sapiens) (UniProt Q92731). Put plainly: OT_ER_ERbERb_1440: Odyssey Thera (OT) 24-hour HEK293T Protein-Complementation Assay for Estrogen Receptor-beta/-beta Homodimer (AID 2283380).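 Further: scored as signal increase over DMSO baseline for both agonists and antagonists.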 In short, it runs like this:
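HEK293T cells stably expressing ER beta LBD (aa 310-547) homodimer fragment-complementation reporter, dosed 24 h. Cells formaldehyde-fixed, Draq5-stained; gain in nuclear (agonist) or nuclear plus cytoplasmic (antagonist) fluorescence versus DMSO read by laser scanning cytometry.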

For experiment [4], the target named is Estrogen receptor (Homo sapiens) (UniProt P03372). Nature of the experiment: OT_ERa_GFPERaERE_0480: Odyssey Thera (OT) 8-hour HeLa Transcription Induction Assay for Estrogen Receptor (AID 2283381; active means hit-call score of the fitted dose curve at least 0.9, where 1 is the maximum; inactive means score below 0.9). The essentials: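 Fluorescence microscopy with high-content image analysis measures ERE-driven GFP induction in HeLa cells at 8 h post-dose. Increases fitted against DMSO baseline.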
Estrogen receptor (Homo sapiens), sequence (P03372 whole entry, looked up): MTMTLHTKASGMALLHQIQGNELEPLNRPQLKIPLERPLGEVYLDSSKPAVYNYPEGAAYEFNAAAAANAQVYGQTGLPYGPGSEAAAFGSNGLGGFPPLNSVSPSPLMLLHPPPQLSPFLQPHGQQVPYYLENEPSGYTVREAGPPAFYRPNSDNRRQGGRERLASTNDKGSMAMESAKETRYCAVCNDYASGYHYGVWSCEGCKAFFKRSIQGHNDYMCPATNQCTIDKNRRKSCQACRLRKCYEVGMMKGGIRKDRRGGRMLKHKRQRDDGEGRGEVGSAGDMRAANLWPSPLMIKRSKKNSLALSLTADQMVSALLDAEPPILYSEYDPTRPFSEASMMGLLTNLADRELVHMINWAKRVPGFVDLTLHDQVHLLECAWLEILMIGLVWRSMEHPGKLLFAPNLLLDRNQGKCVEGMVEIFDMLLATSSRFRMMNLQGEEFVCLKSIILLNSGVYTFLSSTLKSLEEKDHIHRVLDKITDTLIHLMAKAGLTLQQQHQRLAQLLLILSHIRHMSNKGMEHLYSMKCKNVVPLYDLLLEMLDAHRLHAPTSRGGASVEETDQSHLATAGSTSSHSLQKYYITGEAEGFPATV

The target is the same in experiment [5]. Put plainly: OT_ERa_GFPERaERE_0120: Odyssey Thera (OT) 2-hour HeLa Transcription Induction Assay for Estrogen Receptor (AID 2283382). In short, it runs like this:
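Fluorescence-microscopy images of the GFP-ERα/ERE reporter, scored by high-content image algorithms, give the readout. HeLa exposure lasted 2 h, and only signal increase over DMSO was fitted.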

For experiment [6], the target named is Bile acid receptor (Homo sapiens) (UniProt Q96RI1). Nature of the experiment: OT_FXR_FXRSRC1_0480: Odyssey Thera (OT) 8-hour HEK293T Protein-Complementation Assay for Farnesoid X receptor/SRC-1 Co-activator (AID 2283383). In short, it runs like this:
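Binding of FXR to coactivator SRC-1 was read as fluorescence from a reconstituted split reporter in HEK293T cells, 8 h after chemical addition. Only increases in signal versus DMSO were fit.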

Experiment [7] has the same target. Put plainly: OT_FXR_FXRSRC1_1440: Odyssey Thera (OT) 24-hour HEK293T Protein-Complementation Assay for Farnesoid X receptor/SRC-1 Co-activator (AID 2283384). In short, it runs like this:
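Protein-fragment complementation: FXR and SRC-1 fused to reporter fragments that reassemble on interaction, read by fluorescence intensity. Human HEK293T cells measured 24 h post-dose; positive-direction fit versus DMSO.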

Experiment [8] deals with Retinoic acid receptor RXR-alpha (Homo sapiens) (UniProt P19793). Put plainly: OT_NURR1_NURR1RXRa_0480: Odyssey Thera (OT) 8-hour HEK293T Protein Complementation Assay for Nurr1/retinoid X receptor (RXR) (AID 2283385). The essentials: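 Interaction of Nurr1 with RXRα read as reconstituted reporter fluorescence in a HEK293T fragment-complementation system, 8 h post-treatment; increase over DMSO baseline analysed.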
Retinoic acid receptor RXR-alpha (Homo sapiens), sequence (P19793 whole entry, looked up, the tested form may be a part): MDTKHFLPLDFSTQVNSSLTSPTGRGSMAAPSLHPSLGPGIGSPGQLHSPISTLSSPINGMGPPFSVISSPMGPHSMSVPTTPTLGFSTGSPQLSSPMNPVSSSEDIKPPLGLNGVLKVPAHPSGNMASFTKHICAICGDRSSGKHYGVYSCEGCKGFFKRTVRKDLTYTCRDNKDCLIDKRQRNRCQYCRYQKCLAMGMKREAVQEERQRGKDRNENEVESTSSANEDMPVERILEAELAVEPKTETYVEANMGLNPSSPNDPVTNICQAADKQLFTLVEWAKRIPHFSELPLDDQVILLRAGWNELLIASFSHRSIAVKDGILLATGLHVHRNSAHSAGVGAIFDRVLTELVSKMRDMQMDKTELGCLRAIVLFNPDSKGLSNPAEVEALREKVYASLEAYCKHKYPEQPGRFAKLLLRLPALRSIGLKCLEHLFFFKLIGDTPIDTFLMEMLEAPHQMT

Experiment [9] shares this target. Nature of the experiment: OT_NURR1_NURR1RXRa_1440: Odyssey Thera (OT) 24-hour HEK293T Protein Complementation Assay for Nurr1/retinoid X receptor (RXR) (AID 2283386). In short, it runs like this: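 Gain in fluorescence, fitted relative to DMSO, reflects Nurr1–RXRα association in HEK293T cells after 24 h dosing. Bait and prey are each linked to a reporter-protein fragment that reassembles on interaction.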

Experiment [10] has as its target Peroxisome proliferator-activated receptor gamma (Homo sapiens) (UniProt P37231). Put plainly: OT_PPARg_PPARgSRC1_0480: Odyssey Thera (OT) 8-hour Protein-Complementation Assay for Peroxisome Proliferator-activated Receptor Gamma / SRC-1 Co-activator (AID 2283387).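 Further: nuclear to cytoplasmic split Venus YFP fluorescence ratio reporting PPARg SRC-1 interaction.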 In short, it runs like this:
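Split-YFP (IFP1/IFP2) PPARg/SRC-1 reporter, HEK293T, 37 °C, 5% CO2; 8 h compound; formaldehyde fix + Draq5; high-content imaging, N/C ratio, ≥350 cells/image, positive direction vs DMSO.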

The target is the same in experiment [11]. Nature of the experiment: NVS_NR_hPPARg: NovaScreen (NVS) Nuclear Receptor Binding Assay for human Peroxisome Proliferator-activated Receptor gamma (PPARg) (AID 2283370). The essentials:
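FP read-out, 2 h post-dose, cell-free extracted receptor protein. Signal loss vs DMSO negative control = binding activity. Single-conc duplicate HTS at 25 uM; concentration-response follow-up for actives.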

The target of experiment [12] is human Norepinephrine Transporter (NET), SLC6A2 (gene 6530) (UniProt P23975). Put plainly: NVS_TR_hNET: NovaScreen (NVS) Transporter Assay for human Norepinephrine Transporter (NET) (AID 2283377).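 Further: cell-free membrane protein extracted from CHO cells expressing human NET.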 In short, it runs like this: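 CHO cell extracts expressing the transporter; tritiated or iodinated tracer displaced competitively; filtration plus scintillation readout at 1 h. Single-point duplicates at 25 uM, concentration series for follow-up; activity = signal drop relative to DMSO.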

In experiment [13] the target is mouse Estrogen Receptor alpha (Era), Esr1 (gene 13982) (UniProt P19785). Put plainly: NVS_NR_mERa: NovaScreen (NVS) Nuclear Receptor Binding Assay for mouse Estrogen Receptor alpha (Era) (AID 2283378).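 Further: hit means loss of bound radioligand signal relative to DMSO.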 In short, it runs like this: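 Filter scintillation counts of bound radioligand, measured 18 h post-dose, gave the readout; decreased signal relative to DMSO controls indicated displacement from mouse Era. Primary screen ran in duplicate at 25 uM; active chemicals were retested across concentrations.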

In experiment [14] the target is human Dopamine Transporter (DAT), SLC6A3 (gene 6531) (UniProt Q01959). Nature of the experiment: NVS_TR_hDAT: NovaScreen (NVS) Transporter Assay for human Dopamine Transporter (DAT) (AID 2283374).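 Further: activity means loss of bound radioligand signal relative to DMSO.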 The essentials: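 hDAT membranes + tritiated/iodinated radioligand, competitive displacement; 1 h; filter scintillation readout. Single conc 25 uM (duplicate), then conc-response for actives. DMSO = negative control.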
human Dopamine Transporter (DAT), SLC6A3 (gene 6531), sequence (Q01959 whole entry, looked up): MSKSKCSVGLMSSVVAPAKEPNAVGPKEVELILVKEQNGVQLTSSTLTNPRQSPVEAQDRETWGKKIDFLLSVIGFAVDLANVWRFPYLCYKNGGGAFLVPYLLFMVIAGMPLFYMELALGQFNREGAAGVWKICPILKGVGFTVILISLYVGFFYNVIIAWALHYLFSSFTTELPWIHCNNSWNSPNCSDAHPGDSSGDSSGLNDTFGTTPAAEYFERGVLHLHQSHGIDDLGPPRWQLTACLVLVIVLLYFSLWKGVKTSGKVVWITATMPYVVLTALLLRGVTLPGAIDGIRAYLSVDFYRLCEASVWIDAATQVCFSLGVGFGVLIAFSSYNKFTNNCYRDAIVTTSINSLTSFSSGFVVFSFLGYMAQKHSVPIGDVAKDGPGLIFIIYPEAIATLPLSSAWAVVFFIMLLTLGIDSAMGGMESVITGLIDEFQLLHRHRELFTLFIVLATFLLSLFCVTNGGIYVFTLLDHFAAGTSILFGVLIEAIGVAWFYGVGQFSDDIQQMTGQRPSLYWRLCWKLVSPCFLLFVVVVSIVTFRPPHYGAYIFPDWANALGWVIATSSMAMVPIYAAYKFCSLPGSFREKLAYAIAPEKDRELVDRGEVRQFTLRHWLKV

The target of experiment [15] is human Serotonin Transporter (SERT), SLC6A4 (gene 6532) (UniProt P31645). Nature of the experiment: NVS_TR_hSERT: NovaScreen (NVS) Transporter Assay for human Serotonin Transporter (SERT) (AID 2283372). The essentials: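 Human platelet membrane preparation; displacement of radioligand from serotonin transporter measured after 1 h by filtration and scintillation counting. Single 25 uM duplicate screen, then concentration series for actives, with DMSO as negative baseline.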
human Serotonin Transporter (SERT), SLC6A4 (gene 6532), sequence (P31645 whole entry, looked up): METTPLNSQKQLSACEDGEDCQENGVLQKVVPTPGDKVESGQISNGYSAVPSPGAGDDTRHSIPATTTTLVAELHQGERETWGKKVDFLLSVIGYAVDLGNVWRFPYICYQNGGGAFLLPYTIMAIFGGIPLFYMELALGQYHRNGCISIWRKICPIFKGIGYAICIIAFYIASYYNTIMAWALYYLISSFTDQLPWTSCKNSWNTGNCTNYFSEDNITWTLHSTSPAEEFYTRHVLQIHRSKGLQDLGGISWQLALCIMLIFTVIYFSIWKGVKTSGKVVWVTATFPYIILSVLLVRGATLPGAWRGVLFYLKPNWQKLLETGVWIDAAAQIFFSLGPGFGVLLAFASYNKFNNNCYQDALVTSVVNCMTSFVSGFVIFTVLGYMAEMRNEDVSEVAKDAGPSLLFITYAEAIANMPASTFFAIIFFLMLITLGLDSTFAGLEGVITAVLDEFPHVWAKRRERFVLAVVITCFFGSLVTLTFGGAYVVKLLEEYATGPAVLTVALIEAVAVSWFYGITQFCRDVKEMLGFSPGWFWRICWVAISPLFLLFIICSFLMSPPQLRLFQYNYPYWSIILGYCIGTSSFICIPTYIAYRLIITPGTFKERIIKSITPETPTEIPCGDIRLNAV

Experiment [16] concerns the target Norway rat Vesicular Monoamine Transporter (VMAT2), neurotransmitter transporter, Slc18a2 (gene 25549) (UniProt Q01827). Put plainly: NVS_TR_rVMAT2: NovaScreen (NVS) Transporter Assay for Norway rat Vesicular Monoamine Transporter (VMAT2), neurotransmitter transporter (AID 2283376).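 Further: actives lower the bound radioligand signal below the DMSO level.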 The essentials:
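Filter-based scintillation counting of radioligand bound to rat forebrain-derived VMAT2 protein, cell-free, 1 h post-dose. Signal loss relative to DMSO control scored; single-concentration duplicate screen (25 uM) followed by concentration-response testing of actives.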

For experiment [17], the target named is Agonist Androgen Response Element (ARE), AR (gene 367) (UniProt P10275). Put plainly: OT_AR_ARELUC_AG_1440: Odyssey Thera (OT) 24-hour CHO-K1 Luciferase Assay for Agonist Androgen Response Element (ARE) (AID 2283379). The essentials: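 Gain-of-signal reporter endpoint: cells (CHO-K1, hamster) are treated 24 h, luciferin/ATP reagent added, and luminescence compared with DMSO baseline.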
Agonist Androgen Response Element (ARE), AR (gene 367), sequence (P10275 whole entry, looked up): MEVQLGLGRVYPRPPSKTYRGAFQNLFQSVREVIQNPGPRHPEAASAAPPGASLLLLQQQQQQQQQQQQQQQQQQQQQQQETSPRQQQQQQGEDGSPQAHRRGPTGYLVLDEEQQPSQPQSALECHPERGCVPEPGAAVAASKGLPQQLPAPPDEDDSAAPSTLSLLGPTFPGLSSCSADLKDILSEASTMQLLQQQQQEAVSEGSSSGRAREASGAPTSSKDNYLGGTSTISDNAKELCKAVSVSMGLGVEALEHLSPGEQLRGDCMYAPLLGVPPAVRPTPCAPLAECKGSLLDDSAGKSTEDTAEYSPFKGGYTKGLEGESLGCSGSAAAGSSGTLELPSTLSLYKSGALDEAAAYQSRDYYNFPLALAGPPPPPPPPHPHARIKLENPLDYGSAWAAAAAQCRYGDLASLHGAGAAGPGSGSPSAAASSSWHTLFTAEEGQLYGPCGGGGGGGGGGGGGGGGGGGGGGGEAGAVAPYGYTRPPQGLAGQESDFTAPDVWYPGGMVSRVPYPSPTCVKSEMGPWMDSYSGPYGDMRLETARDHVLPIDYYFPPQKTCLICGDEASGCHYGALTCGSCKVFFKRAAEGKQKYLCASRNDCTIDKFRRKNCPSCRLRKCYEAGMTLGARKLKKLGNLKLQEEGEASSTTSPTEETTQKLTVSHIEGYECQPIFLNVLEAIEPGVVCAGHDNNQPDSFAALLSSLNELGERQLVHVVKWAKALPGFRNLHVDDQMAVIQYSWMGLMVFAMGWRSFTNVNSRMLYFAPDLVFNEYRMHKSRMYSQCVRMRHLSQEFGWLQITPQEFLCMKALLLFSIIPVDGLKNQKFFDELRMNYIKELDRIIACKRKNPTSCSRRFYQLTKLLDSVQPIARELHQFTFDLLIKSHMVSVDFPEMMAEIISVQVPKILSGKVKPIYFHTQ

In experiment [18] the target is rat Serotonin Transporter (SERT), Slc6a4 (gene 25553) (UniProt P31652). Nature of the experiment: NVS_TR_rSERT: NovaScreen (NVS) Transporter Assay for rat Serotonin Transporter (SERT) (AID 2283375). The essentials: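 Radioligand displacement, filter scintillation readout; rat forebrain membrane prep, 1 h post-dose. Single-conc 25 uM duplicate screen, then concentration-response on actives. Loss of signal vs DMSO baseline.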

“And” between values parts separate entries of the source, which are not always exact repeats. Equal entries are not always repeated. Results filed as inconclusive are left out. More than one record can exist for a structure, and the calls need not agree. The source made the active and inactive calls. How the source made its calls, unless noted: active means hit-call score of the fitted dose curve at least 0.9, where 1 is the maximum; inconclusive means response in the unintended direction; inactive means score below 0.9.

Estrogen receptor beta (Homo sapiens), sequence (Q92731 whole entry, looked up, the tested form may be a part): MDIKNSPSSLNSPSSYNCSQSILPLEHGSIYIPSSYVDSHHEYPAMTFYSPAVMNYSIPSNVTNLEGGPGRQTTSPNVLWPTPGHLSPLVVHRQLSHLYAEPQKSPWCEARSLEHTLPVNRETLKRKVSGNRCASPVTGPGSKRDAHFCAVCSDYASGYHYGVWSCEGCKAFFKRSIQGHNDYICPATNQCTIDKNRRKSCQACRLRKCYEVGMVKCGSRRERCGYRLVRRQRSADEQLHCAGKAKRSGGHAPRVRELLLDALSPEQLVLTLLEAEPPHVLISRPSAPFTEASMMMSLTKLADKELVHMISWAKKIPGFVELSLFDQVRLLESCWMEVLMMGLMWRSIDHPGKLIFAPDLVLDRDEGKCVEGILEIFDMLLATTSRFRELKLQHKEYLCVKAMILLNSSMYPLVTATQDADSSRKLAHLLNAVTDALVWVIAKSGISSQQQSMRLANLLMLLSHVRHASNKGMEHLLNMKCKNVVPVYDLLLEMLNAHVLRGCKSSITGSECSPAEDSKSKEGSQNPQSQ
Bile acid receptor (Homo sapiens), sequence (Q96RI1 whole entry, looked up): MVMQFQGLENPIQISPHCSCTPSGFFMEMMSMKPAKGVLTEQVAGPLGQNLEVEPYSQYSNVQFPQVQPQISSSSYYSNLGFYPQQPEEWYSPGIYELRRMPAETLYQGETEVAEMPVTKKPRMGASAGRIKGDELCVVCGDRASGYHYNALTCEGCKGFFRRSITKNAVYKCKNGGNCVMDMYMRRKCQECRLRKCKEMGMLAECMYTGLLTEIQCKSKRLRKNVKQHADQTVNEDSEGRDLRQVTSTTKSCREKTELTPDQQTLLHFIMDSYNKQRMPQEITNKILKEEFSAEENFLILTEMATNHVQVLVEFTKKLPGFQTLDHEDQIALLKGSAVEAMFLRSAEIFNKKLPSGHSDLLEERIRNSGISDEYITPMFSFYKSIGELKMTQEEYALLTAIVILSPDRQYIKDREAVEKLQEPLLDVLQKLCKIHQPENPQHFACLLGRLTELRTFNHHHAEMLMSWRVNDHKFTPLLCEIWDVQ
Peroxisome proliferator-activated receptor gamma (Homo sapiens), sequence (P37231 whole entry, looked up): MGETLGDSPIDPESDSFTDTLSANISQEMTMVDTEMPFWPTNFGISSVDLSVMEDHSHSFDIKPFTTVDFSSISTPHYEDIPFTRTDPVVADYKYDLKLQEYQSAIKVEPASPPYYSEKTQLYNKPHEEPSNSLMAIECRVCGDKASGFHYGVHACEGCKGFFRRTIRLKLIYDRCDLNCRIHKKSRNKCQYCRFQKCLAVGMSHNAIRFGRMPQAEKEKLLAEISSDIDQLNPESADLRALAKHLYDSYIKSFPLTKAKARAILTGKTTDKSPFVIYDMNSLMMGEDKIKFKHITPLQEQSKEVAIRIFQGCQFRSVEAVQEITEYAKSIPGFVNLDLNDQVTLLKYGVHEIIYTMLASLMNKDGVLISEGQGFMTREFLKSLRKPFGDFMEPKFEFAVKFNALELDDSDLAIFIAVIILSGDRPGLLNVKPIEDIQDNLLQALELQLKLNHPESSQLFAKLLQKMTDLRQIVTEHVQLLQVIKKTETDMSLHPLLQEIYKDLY

Regarding `C[C@]12CCC(=O)C=C1CC[C@@H]1[C@@H]2CC[C@]2(C)C(=O)CC[C@@H]12`, the AC50 in experiment [1] is 11.3 µM (active); in experiment [6], 26.8 µM (active) and 19.3 µM (active) and 27.1 µM (active); in experiment [7] it was 28.7 µM (active) and 30.7 µM (active). Also, the result in experiment [2], in experiment [3], in experiment [4], in experiment [5], in experiment [7] and in experiment [8] was inactive. Moreover, the outcome in experiment [9] and in [10] was inactive.
On to `CC(C)C(=O)OCC(C)(C)C(OC(=O)C(C)C)C(C)C` (stereo not drawn), for which the outcome in experiment [11], in experiment [12], in experiment [13], in experiment [3], in [4] and in experiment [5] was inactive. Besides, the result in experiment [9] and in experiment [10] was inactive.
Regarding `COc1ccc(O)c(C(C)(C)C)c1`, the AC50 is 16.6 µM (active) in [2], 8.78 µM (active) in experiment [14] and 57.3 µM (active) in experiment [3]. Further, the compound was classed as inactive in experiment [11], in experiment [4], in experiment [5], in [6], in experiment [7] and in experiment [8]. The result in experiment [9] and in experiment [10] was inactive.
As to `CC1=C2C[C@H]3[C@@H](CC=C4C[C@@H](O)CC[C@@]43C)[C@@H]2CC[C@]12O[C@@H]1C[C@H](C)CN[C@H]1[C@H]2C`, the result in experiment [15], in experiment [16], in experiment [17], in experiment [4], in experiment [5] and in experiment [6] was inactive. In addition, the outcome in experiment [7], in experiment [8], in experiment [9] and in experiment [10] was inactive.
Consider `Cc1cccc(C)c1N`, for which, in experiment [11], the AC50 was 0.0218 µM (active). Also, the call in experiment [3], in [4], in [5], in [6], in [7] and in experiment [9] was inactive. Moreover, in experiment [10], the outcome was inactive.
For `O=C(NC(=O)c1cc(F)c(F)cc1Cl)Nc1cc(F)ccc1N1CCC(C(=O)O)CC1`, the call in [11], in experiment [4], in experiment [5], in experiment [8], in [9] and in experiment [10] was inactive.
In the case of `Cc1ccccc1CO[C@@H]1C[C@@]2(C(C)C)CC[C@]1(C)O2`, the AC50 in experiment [15] is 4.86 µM (active); in [14] it was 11.2 µM (active); in [18] it was 6.62 µM (active); in [8], 81.2 µM (active). Moreover, the call in experiment [17], in experiment [9] and in experiment [10] was inactive.
With `Cc1cc2c3c(c1)C(c1ccccc1)=N[C@@H](NC(=O)c1ccncc1)C(=O)N3CC2`, the AC50 is 4.96 µM (active) in experiment [11]; 20.8 µM (active) in experiment [6]; 32.8 µM (active) in experiment [7]; 62 µM (active) in experiment [8]; 33.6 µM (active) in experiment [9]; 25 µM (active) and 20.8 µM (active) in [10]. Besides, the call in experiment [16], in experiment [3], in [4], in [5], in [8] and in experiment [9] was inactive.
